For some assays here: Results with a measured potency or affinity are listed apart. Activity calls are given as the source filed them.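 The calls were made as follows, unless noted: active = fluorescence ratio normalized to control raised more than 50% in primary screen plus both repeat runs; inactive = the rest.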
What was measured:
[1] = tested on: TRPC4 beta (transient receptor potential cation channel C4), mouse; assay: TRPC4 cation channel opening, retest – cell-based, Fluo4 calcium, HEK293 TRPC4beta/mu-opioid, duplicates, 10 µM, confirmation (AID 2426); conditions: Fluo4 calcium fluorescence, at 10 µM; hits give high values
[2] = tested on: transient receptor potential cation channel C4 beta (TRPC4), mouse; assay: TRPC4 cation channel opening, second retest – cell-based, second round, Fluo4, HEK293 TRPC4beta/mu-opioid, 1 µM, confirmation (AID 2461;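 active = primary screen active and over 50% activation in each of two duplicate runs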); conditions: Fluo4 calcium fluorescence, at 1 µM; hits give high values
[3] = tested on: TRPC4 (transient receptor potential cation channel C4 beta), mouse; assay: potentiation of DAMGO EC20 TRPC4 response – cell-based, second round, Fluo-4, HEK293 TRPC4beta/mu-opioid, 1 µM, confirmation (AID 2554;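 active = primary screen hit whose fluorescence ratio, in both repeats, exceeds the weak agonist control mean by 3 SD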); conditions: DAMGO EC20, Fluo-4 calcium flux, at 1 µM; hits give high values
[4] = tested on: TRPC4 beta (transient receptor potential cation channel C4), mouse; assay: potentiation of DAMGO EC20 TRPC4 response – cell-based, Fluo-4, HEK293 TRPC4beta/mu-opioid, confirmation (AID 2555;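 active = primary screen hit whose calcium fluorescence ratio, in both repeats, exceeds the weak agonist control mean by 3 SD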); conditions: DAMGO EC20, Fluo-4 calcium flux, at 10 µM; hits give high values
[5] = biological target: Short transient receptor potential channel 4 (Mus musculus) (UniProt Q9QUQ5); assay: blockers of DAMGO-evoked TRPC4 calcium flux – cell-based, Fluo4, HEK293 TRPC4beta/mu-opioid, confirmation (AID 2636;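 active = calcium signal cut by more than 3 SD below the full-agonist control yet still positive, in both repeats and the earlier primary screen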); conditions: at 10 µM; hits give high values
Sequence of Short transient receptor potential channel 4 (Mus musculus) (Q9QUQ5 whole entry, looked up): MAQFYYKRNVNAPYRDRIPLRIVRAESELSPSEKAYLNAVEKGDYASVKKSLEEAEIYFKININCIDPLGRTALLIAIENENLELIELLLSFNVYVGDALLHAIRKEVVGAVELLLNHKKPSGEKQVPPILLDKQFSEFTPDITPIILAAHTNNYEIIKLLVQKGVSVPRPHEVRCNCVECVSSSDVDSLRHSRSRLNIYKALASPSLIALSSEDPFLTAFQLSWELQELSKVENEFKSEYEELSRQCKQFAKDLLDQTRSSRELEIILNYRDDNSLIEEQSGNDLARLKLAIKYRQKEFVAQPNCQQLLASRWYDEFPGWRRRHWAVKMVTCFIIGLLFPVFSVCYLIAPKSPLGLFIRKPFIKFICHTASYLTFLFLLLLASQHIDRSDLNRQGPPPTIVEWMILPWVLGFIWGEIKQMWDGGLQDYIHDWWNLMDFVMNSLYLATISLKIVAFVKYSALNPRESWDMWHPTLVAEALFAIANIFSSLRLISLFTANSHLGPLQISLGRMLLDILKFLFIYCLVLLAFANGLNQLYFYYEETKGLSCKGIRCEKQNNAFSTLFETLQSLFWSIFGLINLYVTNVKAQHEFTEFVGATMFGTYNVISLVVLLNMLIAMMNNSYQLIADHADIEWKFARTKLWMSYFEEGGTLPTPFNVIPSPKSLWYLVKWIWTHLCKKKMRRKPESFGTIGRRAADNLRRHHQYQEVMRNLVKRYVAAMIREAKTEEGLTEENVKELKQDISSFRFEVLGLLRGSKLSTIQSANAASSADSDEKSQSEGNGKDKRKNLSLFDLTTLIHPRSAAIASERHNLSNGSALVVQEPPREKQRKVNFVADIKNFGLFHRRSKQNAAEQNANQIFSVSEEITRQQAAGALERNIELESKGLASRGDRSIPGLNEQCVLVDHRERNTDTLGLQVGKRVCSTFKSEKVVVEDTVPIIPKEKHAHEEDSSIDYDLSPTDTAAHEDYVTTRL

[6] = biological target: Short transient receptor potential channel 4 (Mus musculus) (UniProt Q9QUQ5); assay: blockers of DAMGO-evoked TRPC4 calcium flux – cell-based, second round, Fluo4, HEK293 TRPC4beta/mu-opioid, 1 µM, confirmation (AID 2637;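 active = calcium signal ratio cut to more than 3 SD under the fully stimulated control mean yet still positive, in both repeats and the primary screen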); conditions: at 1 µM; hits give high values
[7] = biological target: Short transient receptor potential channel 4 (Mus musculus) (UniProt Q9QUQ5); assay: calcium entry via TRPC4 opening agents – cell-based, HEK293 TRPC4/mu-opioid, Fluo-4 calcium, dose response (AID 434937;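 active = primary screen activator hit with a dose response curve and TRPC4 channel activation at any tested dose; inactive = no activation, no dose response, or not a primary hit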)
[8] = biological target: Short transient receptor potential channel 4 (Mus musculus) (UniProt Q9QUQ5); assay: potentiation of DAMGO-evoked TRPC4 calcium signal – cell-based, HEK293 TRPC4/mu-opioid, Fluo-4 calcium, EC20 DAMGO, dose response (AID 434941;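 active = earlier screen potentiator hit that boosts the TRPC4 ion channel at some dose, with a dose response; inactive = no potentiation, no dose response, or not a prior hit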;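 also: calcium entry triggered by an EC20 dose of DAMGO at the co-expressed mu-opioid receptor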)
[9] = biological target: Short transient receptor potential channel 4 (Mus musculus) (UniProt Q9QUQ5); assay: block of DAMGO-driven TRPC4 calcium entry – cell-based, HEK293 TRPC4/mu-opioid, Fluo-4 calcium, dose response (AID 434942;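 active = primary screen inhibitor hit that blocks the TRPC4 channel at some tested dose, yielding a dose curve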)
[10] = biological target: Short transient receptor potential channel 6 (Mus musculus) (UniProt Q61143); assay: TRPC6 blockade by TRPC4 inhibitor hits – cell-based, HEK293, membrane potential dye, duplicate, selectivity assay for TRPC4 inhibitor project, confirmation (AID 434948;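 active = active in primary screen and both duplicates, each dropping signal beyond three positive-control SD with fluorescence still positive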); conditions: HEK293 TRPC6, membrane potential dye fluorescence, at 10 µM, stimulated with maximal-effect acetylcholine; hits give high values
Sequence of Short transient receptor potential channel 6 (Mus musculus) (Q61143 whole entry, looked up): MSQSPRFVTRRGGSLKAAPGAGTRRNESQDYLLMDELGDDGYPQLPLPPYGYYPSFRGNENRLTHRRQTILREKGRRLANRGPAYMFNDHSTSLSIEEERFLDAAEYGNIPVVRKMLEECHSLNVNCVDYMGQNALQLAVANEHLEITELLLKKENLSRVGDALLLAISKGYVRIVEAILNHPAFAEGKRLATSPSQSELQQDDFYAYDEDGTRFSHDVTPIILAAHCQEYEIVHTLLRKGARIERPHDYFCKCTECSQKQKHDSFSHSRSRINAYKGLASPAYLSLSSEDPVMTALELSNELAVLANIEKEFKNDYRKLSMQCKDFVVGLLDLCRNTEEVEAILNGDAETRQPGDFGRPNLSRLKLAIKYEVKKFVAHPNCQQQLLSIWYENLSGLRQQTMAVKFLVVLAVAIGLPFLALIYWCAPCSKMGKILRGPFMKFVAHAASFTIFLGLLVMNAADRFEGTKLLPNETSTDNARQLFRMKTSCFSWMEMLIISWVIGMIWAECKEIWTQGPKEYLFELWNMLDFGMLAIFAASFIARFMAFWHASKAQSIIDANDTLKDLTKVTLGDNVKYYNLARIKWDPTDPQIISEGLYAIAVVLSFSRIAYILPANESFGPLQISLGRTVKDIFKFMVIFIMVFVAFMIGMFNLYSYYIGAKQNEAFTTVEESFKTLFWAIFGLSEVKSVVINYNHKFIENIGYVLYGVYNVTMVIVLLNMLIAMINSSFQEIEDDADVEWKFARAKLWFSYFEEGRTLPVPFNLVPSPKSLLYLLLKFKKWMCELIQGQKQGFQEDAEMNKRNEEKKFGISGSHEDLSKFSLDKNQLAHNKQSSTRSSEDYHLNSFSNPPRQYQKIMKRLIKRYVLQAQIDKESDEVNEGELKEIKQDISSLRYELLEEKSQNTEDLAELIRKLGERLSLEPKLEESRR

[11] = biological target: Short transient receptor potential channel 6 (Mus musculus) (UniProt Q61143); assay: TRPC6 opening by TRPC4 activator hits – cell-based, HEK293, membrane potential dye, duplicate, selectivity assay for TRPC4 activator project, confirmation (AID 434950;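 active = membrane potential signal rise above negative control mean plus 3 SD in both duplicates, also active in the earlier TRPC4 screen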); conditions: HEK293 TRPC6, membrane potential fluorescence, at 10 µM; activation: hits give high values; outcome: activation
[12] = biological target: Short transient receptor potential channel 6 (Mus musculus) (UniProt Q61143); assay: positive modulators of mouse TRPC6 channel – HEK293 cells, membrane potential dye, duplicate, selectivity assay for TRPC4 potentiator project, confirmation (AID 434952;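 active = compound raising the membrane signal above positive-control mean plus 3 SD in both repeats, and a primary screen hit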); conditions: HEK293 TRPC6, membrane potential dye fluorescence, at 10 µM, maximal acetylcholine added after compound; hits give high values
[13] = biological target: Short transient receptor potential channel 4 (Mus musculus) (UniProt Q9QUQ5); assay: calcium flux activators in TRPC4/5HT1a cells, counter-screen for TRPC4 activator project, cell-based, second counter screen, HEK293 TRPC4/5HT1a, Fluo-4 (AID 434977;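 active = calcium signal rise above buffer-control mean plus 5 SD in both duplicates, and also a hit in the primary screen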); conditions: Fluo-4 calcium flux, at 10 µM; hits give high values
[14] = serotonin-gated TRPC4 signal block – cell-based, second counter screen, HEK293 TRPC4/5HT1a, Fluo-4, counter-screen for TRPC4 inhibitor project, confirmation (AID 434978;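 active = primary screen active whose calcium signal fell more than 3 SD beyond the full-serotonin control mean in both duplicate plates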;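 also: serotonin given first at submaximal then at maximal dose after compound preincubation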); conditions: Fluo-4 calcium flux, at 10 µM, serotonin added to trigger calcium flux; hits give high values
[15] = tested on: TRPC4 (mouse), co-expressed with 5HT1a in HEK293; assay: enhancement of serotonin-evoked TRPC4 response – cell-based, second counter screen, HEK293 TRPC4/5HT1a, Fluo-4, counter-screen for TRPC4 potentiator project, confirmation (AID 434979;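 active = signal rise over 3 SD above mean of control wells given weak agonist, in both repeats and first screen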); conditions: Fluo-4 calcium flux, at 10 µM, serotonin added at its EC20 dose; hits give high values
[16] = nonspecific calcium rise without TRPC4 – cell-based, HEK293 mu-opioid receptor line, counter-screen for TRPC4 activator project, confirmation (AID 449723;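 active = hit in primary screen, with calcium signal over 5 SD above buffer well mean in both duplicates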;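 also: counter screen cells carry the mu-opioid receptor alone and lack TRPC4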); conditions: HEK293 mu-opioid cells, Fluo-4 calcium fluorescence, at 10 µM; hits give high values
[17] = nonspecific potentiation of DAMGO calcium response – cell-based, HEK293 mu-opioid receptor line, counter-screen for TRPC4 allosteric potentiator project, confirmation (AID 449724;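 active = calcium signal rise more than 3 SD above the low-dose agonist control mean, in both duplicate plates and the primary screen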); conditions: HEK293 mu-opioid receptor cells, Fluo-4 calcium flux, at 10 µM, compound added before EC20 DAMGO stimulus; hits give high values

O=C(CSCc1cccc(Cl)c1)N1CCN(Cc2ccc3c(c2)OCO3)CC1
inactive: outcome [1] | outcome [2] | outcome [3] | outcome [4] | outcome [5] | outcome [6] | outcome [7] | outcome [8] | outcome [9] | outcome [10] | outcome [11] | outcome [12] | outcome [13] | outcome [14] | outcome [15] | outcome [16] | outcome [17]

CCOc1ccc(N=CNc2ccc(OCC)cc2)cc1
inactive: outcome [1] | outcome [2] | outcome [4] | outcome [5] | outcome [6] | outcome [7] | outcome [8] | outcome [9] | outcome [10] | outcome [11] | outcome [12] | outcome [13] | outcome [14] | outcome [16] | outcome [17]
active: potentiation [3] 18% | potentiation [15] 23%

CC(C)Oc1cccc(C(=O)NC(=S)Nc2ccc(N3CCN(C)CC3)cc2)c1
active: potentiation [15] 16.6%
inactive: outcome [1] | outcome [2] | outcome [3] | outcome [4] | outcome [5] | outcome [6] | outcome [7] | outcome [8] | outcome [9] | outcome [10] | outcome [11] | outcome [12] | outcome [13] | outcome [14] | outcome [16] | outcome [17]

CCCc1c(-c2ccc(O)cc2)nn(-c2ccc(O)cc2)c1-c1ccc(O)cc1
active: potentiation [4] 20% | potentiation [15] 23.9%
inactive: outcome [1] | outcome [2] | outcome [3] | outcome [5] | outcome [6] | outcome [7] | outcome [8] | outcome [9] | outcome [10] | outcome [11] | outcome [12] | outcome [13] | outcome [14] | outcome [16] | outcome [17]

Cc1ccc(-c2cn(-c3ccccc3)c(SCC(N)=O)n2)cc1C
inactive: outcome [1] | outcome [2] | outcome [4] | outcome [5] | outcome [6] | outcome [7] | outcome [8] | outcome [9] | outcome [10] | outcome [11] | outcome [12] | outcome [13] | outcome [14] | outcome [16]
active: potentiation [3] 29% | potentiation [15] 25.4% | activation [17] 741%

CC(=O)c1ccc(N2CCN(C(=O)C3CCN(S(=O)(=O)c4ccc5c(c4)CC(C)N5C(=O)C4CC4)CC3)CC2)cc1 (centres undefined)
inactive: outcome [1] | outcome [2] | outcome [3] | outcome [5] | outcome [6] | outcome [7] | outcome [8] | outcome [9] | outcome [10] | outcome [11] | outcome [12] | outcome [13] | outcome [14] | outcome [16] | outcome [17]
active: potentiation [4] 9% | potentiation [15] 14.8%

COC(=O)c1cc(N2CCN(C)CC2)nc2ccccc12
inactive: outcome [1] | outcome [2] | outcome [3] | outcome [4] | outcome [5] | outcome [6] | outcome [7] | outcome [8] | outcome [9] | outcome [10] | outcome [11] | outcome [12] | outcome [13] | outcome [14] | outcome [15] | outcome [16] | outcome [17]

— PubChem BioAssay
